In PubChem BioAssay (NCATS):
Records with an inconclusive call do not appear. Activity calls are given as the source filed them. Unless noted, calls follow the shape of the dose curve; as a rule, active = well fitted curve in either direction with a large enough effect (not every such curve was filed as active); inconclusive = small, poorly fitted or top-dose-only effect, or another doubt; inactive = flat fitted curve, though single readings scatter.

Key:
[1] = biological target: Lysosomal acid glucosylceramidase (Homo sapiens) (UniProt P04062); assay: Glucocerebrosidase-p2 (AID 348; in the data active = potency below about 10 µM; also: potency is read from the fitted curve at half-maximal effect); conditions: purified GBA, blue fluorogenic substrate, 40 min
Lysosomal acid glucosylceramidase (Homo sapiens), sequence (P04062 whole entry, looked up): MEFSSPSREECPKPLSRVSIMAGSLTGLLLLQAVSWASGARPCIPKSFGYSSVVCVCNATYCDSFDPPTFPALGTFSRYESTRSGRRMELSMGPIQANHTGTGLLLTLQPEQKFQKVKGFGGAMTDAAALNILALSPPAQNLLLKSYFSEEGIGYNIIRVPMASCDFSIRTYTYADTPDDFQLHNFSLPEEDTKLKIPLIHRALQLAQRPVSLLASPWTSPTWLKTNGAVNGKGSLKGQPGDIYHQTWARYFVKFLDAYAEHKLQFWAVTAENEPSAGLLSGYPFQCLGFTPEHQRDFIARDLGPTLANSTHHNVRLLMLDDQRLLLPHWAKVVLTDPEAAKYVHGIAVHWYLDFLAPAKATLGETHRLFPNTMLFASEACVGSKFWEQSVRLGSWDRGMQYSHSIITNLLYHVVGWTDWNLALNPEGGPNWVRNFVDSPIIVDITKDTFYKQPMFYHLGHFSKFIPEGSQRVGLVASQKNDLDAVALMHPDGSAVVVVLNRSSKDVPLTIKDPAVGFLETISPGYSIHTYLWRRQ
Summary of the method: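 Normal human glucocerebrosidase (0.2 nM) with blue fluorogenic substrate (80 uM final) in citrate/phosphate pH 5.9 with 10mM sodium taurocholate, 0.01% tween-20; 40 min RT, NaOH/glycine stop; fluorescence Ex 365/Em 440; AC50 from a titration from 0.6 nM upwards.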

[2] = AP1 Signaling Pathway (AID 357); conditions: ME-180 AP-1-bla reporter, EGF-induced, beta-lactamase ratio, 5 h; at 7.69 µM (top of the series) unless noted;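 also: ME-180 reporter cells stimulated with EGF at its EC50 level; % is scaled to controls: 0 for no effect and ±100 for the full control effect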
Summary of the method: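 First, ME-180 AP-1-bla cells were cultured overnight at 37 °C in low-serum Opti-MEM. Next, titrated compounds with EC50 EGF were incubated 5 hours. Finally, CCF4 was added for 2.5 hours and the 460/530 nm ratio recorded.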

[3] = biological target: Cytochrome P450 1A2 (Homo sapiens) (UniProt P05177); assay: p450-cyp1a2 (AID 410; calls by dose curve; also: potency is read from the fitted curve at half-maximal effect;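 as to activity change, negative = inhibition: -100% = full effect of reference inhibitor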); conditions: recombinant CYP1A2, luciferin-ME demethylation, luminescence; series mostly up to 11.4 µM
Cytochrome P450 1A2 (Homo sapiens), sequence (P05177 whole entry, looked up): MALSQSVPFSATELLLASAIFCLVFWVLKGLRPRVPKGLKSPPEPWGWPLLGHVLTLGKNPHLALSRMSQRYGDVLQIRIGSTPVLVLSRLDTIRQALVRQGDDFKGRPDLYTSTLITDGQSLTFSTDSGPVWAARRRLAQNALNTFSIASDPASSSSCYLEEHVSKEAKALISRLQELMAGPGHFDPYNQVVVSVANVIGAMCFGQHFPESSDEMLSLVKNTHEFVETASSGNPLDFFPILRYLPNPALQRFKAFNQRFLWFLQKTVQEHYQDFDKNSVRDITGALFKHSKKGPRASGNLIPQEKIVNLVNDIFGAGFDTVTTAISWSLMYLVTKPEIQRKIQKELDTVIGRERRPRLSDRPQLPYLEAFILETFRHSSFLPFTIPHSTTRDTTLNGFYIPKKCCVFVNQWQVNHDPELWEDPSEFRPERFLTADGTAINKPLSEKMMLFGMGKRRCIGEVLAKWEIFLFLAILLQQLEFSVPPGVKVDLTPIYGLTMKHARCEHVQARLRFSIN
Summary of the method: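 Read-out is luminescence from luciferin produced by CYP1A2 demethylation of Luciferin-ME (100uM, at Km). Detection reagent stopped the 60 min NADPH-dependent reaction; signals were normalized to 57 uM furafylline.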

[4] = NFAT Signaling Pathway (AID 444); conditions: Jurkat NFAT-bla M1, carbachol, beta-lactamase ratio, 5 h; at 7.69 µM (top of the series) unless noted;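 also: carbachol stimulus at about its EC50 of 1 µM final; % is scaled to controls: 0 for no effect and ±100 for the full control effect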
Summary of the method: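 Read-out: CCF4 FRET ratio (460 nm/530 nm) after 1 h RT dye loading, used for %activity and AC50 from titration series. Cells: Jurkat NFAT-β-lactamase/M1 line, treated with compound plus 1 uM carbachol for 5 h, 37 °C.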

[5] = Stat Signaling Pathway (AID 446); conditions: ME-180 SIE beta-lactamase reporter, IL-6 stimulated, 5 h; at 7.69 µM (top of the series) unless noted;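 also: ME-180 cervical cancer cells given 40 pM IL-6 alongside compound; SIE-controlled beta-lactamase reporter measured as 460/530 nm FRET emission ratio; % is scaled to controls: 0 for no effect and ±100 for the full control effect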
Summary of the method: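 FRET read-out (405 nm excitation, 460/530 nm emission) of a beta-lactamase reporter under a STAT-inducible element in ME-180 cervical carcinoma cells. Cells with compound receive 40 pM IL-6 for 5 h. Values are normalised to AC90 stimulation and AC90 JAK-inhibitor controls.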

[6] = biological target: Glucocorticoid receptor (Homo sapiens) (UniProt P04150); assay: GR-GFP Redistribution (AID 450;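 active = compounds whose dose series gives a full or clear partial fitted curve of increased nuclear translocation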; also: potency is read from the fitted curve at half-maximal effect); conditions: U2OS GR-GFP nuclear translocation, laser cytometry, 2 h
Glucocorticoid receptor (Homo sapiens), sequence (P04150 whole entry, looked up, the tested form may be a part): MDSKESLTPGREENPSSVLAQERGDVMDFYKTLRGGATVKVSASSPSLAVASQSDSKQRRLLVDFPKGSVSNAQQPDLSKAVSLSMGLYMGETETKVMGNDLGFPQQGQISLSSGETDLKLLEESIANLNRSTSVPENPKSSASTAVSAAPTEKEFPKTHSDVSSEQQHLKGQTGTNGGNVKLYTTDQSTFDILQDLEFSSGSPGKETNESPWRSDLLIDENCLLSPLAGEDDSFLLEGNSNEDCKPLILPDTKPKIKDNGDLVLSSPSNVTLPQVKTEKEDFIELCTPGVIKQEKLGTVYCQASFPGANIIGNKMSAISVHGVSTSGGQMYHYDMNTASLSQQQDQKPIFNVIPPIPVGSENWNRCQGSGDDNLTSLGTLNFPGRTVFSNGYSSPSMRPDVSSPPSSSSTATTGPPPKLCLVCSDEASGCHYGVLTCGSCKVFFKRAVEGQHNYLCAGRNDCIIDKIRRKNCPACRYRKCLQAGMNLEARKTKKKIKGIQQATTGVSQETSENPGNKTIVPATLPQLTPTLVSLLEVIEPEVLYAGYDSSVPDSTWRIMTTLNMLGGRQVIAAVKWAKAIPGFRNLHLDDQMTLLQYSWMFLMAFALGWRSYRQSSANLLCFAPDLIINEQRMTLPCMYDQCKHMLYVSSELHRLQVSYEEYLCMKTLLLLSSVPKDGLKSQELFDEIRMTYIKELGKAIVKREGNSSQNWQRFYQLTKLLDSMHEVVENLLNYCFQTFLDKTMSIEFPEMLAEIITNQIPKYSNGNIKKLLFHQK

[7] = biological target: Glucocorticoid receptor (Homo sapiens) (UniProt P04150); assay: GR-EFC Redistribution (AID 451; calls by dose curve; also: potency is read from the fitted curve at half-maximal effect); conditions: CHO-K1 GR-EFC translocation, beta-gal luminescence, 2 h
Summary of the method: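 Translocation of GR-ED fusion to nuclear EA restores b-gal, read by luminescence after 1 h room-temperature detection. Engineered CHO-K1 biosensor cells, 1,000/well, exposed 2 h at 37 C to titrations up to 46 uM final.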

[8] = biological target: Mitogen-activated protein kinase 10 (Mus musculus) (UniProt Q61831); assay: JNK3 AlphaScreen Assay (AID 530); conditions: JNK3 lysate, c-Jun phosphorylation; series mostly up to 11.4 µM;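 also: kinase came from lysate of stimulated human HepG2 cells; signal reports phosphorylation of biotinylated GST-cJun 1-79 at Ser73 with 10 µM ATP; % is scaled to controls: 0 for no effect and ±100 for the full control effect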
Summary of the method: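 Kinase buffer: 20 mM Tris-HCl pH 7.6, 10 mM MgCl2, 1 mM DTT, 0.1 mM Na3VO4, 0.01% Tween-20; ATP 10 uM. Substrate biotin-GST-cJun(1-79), enzyme from activated HepG2 lysates. Detection by Ser73 phospho-antibody AlphaScreen.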

[9] = biological target: 3',5'-cyclic-AMP phosphodiesterase 4B (Homo sapiens) (UniProt Q07343); assay: qHTS Assay for Inhibitors of PDE-IV (AID 607; active = well fitted activation curve with a large enough effect in the main read-out, with a control signal flat, not every such curve was filed as active; also: % of control where 0% means no effect); conditions: HEK293 ACTOne CNG channel cells, membrane potential fluorescence; series mostly up to 22.9 µM
3',5'-cyclic-AMP phosphodiesterase 4B (Homo sapiens), sequence (Q07343 whole entry, looked up): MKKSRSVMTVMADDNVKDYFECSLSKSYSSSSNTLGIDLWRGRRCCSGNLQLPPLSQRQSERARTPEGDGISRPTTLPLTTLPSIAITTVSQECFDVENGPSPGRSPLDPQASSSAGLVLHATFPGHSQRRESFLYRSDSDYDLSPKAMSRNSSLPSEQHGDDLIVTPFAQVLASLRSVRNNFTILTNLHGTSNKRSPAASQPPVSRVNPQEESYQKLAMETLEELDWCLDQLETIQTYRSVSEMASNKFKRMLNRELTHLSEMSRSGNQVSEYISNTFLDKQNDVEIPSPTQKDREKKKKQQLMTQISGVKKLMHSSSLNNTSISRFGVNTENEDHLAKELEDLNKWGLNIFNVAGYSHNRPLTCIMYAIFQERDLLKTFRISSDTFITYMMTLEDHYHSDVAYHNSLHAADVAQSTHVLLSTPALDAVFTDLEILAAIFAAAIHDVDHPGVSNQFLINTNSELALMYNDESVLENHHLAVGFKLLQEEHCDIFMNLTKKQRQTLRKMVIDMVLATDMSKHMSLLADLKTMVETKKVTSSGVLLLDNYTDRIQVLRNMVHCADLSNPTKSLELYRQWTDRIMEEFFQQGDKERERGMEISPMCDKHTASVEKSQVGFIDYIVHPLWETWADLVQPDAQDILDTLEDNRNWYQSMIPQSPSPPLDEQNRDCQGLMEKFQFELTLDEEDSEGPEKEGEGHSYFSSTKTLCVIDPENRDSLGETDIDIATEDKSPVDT
Summary of the method: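 Cell-based read-out of cAMP via a modified cyclic nucleotide-gated channel and membrane potential dye (535/590 nm) in HEK293 cells expressing PDE4 endogenously. Compounds tested up to 22.9 uM final; 100 uM RO 20-1724 reference.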

[10] = biological target: Cytochrome P450 3A4 (Homo sapiens) (UniProt P08684); assay: qHTS Assay for Inhibitors and Substrates of Cytochrome P450 3A4 (AID 884; active = well fitted curve in the direction sought with a large enough effect; an effect the other way counts as inactive or inconclusive; also: potency is read from the fitted curve at half-maximal effect; nearly all actives have a fitted effect of over 50% in size); conditions: recombinant CYP3A4, Luciferin-PPXE luminescence; series mostly up to 57.1 µM
Cytochrome P450 3A4 (Homo sapiens), sequence (P08684 whole entry, looked up): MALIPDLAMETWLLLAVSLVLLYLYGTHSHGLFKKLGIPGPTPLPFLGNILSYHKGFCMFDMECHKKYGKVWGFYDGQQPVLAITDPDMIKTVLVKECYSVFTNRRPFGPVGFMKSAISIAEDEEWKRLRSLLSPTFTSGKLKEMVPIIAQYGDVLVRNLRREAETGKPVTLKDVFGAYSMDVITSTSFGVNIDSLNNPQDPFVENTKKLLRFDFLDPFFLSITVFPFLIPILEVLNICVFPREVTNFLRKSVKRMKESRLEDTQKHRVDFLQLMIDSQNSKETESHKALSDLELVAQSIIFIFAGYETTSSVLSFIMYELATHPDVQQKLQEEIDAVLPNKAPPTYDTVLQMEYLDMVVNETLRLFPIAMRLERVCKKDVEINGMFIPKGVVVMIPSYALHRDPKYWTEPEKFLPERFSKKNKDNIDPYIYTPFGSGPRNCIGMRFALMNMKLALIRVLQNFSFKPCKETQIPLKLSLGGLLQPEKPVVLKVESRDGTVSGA
Summary of the method: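 Luminescent readout of luciferin produced by CYP3A4 (20 nM) dealkylation of Luciferin-PPXE, 25 uM (its KM). NADPH-driven reaction ran 60 min at RT after 10 min compound preincubation; data scaled to 57 uM ketoconazole as 100% inhibition.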

[11] = biological target: Cytochrome P450 3A4 (Homo sapiens) (UniProt P08684); assay: qHTS Assay for Activators of Cytochrome P450 3A4 (AID 885; active = well fitted curve in the direction sought with a large enough effect; an effect the other way counts as inactive or inconclusive; also: nearly all actives have a fitted effect of over 65% in size); conditions: recombinant CYP3A4, Luciferin-PPXE luminescence, 60 min; series mostly up to 11.4 µM
Summary of the method: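 Luminescent readout of luciferin formed from 25 uM Luciferin-PPXE (KM level) by 20 nM CYP3A4 in 200 mM KPO4, with 60 min NADPH-driven reaction at room temperature after 10 min compound exposure. Ketoconazole (57 uM) defined 100% inhibition.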

[12] = biological target: Cytochrome P450 2C9 (Homo sapiens) (UniProt P11712); assay: qHTS Assay for Inhibitors and Substrates of Cytochrome P450 2C9 (AID 883; active = well fitted curve in the direction sought with a large enough effect; an effect the other way counts as inactive or inconclusive; also: % is scaled to controls: 0 for no effect and ±100 for the full control effect; nearly all actives have a fitted effect of over 60% in size); conditions: recombinant CYP2C9, luciferin-H luminescence, 60 min; series mostly up to 11.4 µM
Cytochrome P450 2C9 (Homo sapiens), sequence (P11712 whole entry, looked up): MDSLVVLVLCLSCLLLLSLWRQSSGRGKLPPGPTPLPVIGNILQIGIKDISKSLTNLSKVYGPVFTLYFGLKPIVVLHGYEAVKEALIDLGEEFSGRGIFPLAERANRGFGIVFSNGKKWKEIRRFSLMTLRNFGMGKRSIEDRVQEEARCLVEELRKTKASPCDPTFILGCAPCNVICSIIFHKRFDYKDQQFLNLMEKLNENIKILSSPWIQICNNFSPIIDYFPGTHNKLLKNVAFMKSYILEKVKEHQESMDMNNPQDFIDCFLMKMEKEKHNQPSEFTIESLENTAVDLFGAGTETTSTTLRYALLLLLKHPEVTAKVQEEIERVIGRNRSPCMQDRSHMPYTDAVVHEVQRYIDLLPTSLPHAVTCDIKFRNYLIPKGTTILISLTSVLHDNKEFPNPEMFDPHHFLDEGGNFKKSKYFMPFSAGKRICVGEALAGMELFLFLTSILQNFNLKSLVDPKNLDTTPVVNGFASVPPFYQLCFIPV
Summary of the method: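 Luminescent read-out of deoxyluciferin hydroxylation, normalized to 57uM sulphaphenazole (AC100). Reaction: 10nM enzyme, 100uM Luciferin-H (equal to KM), 25mM KPO4, 10 min compound preincubation, then 60 min with NADPH regeneration, both at 37C.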

[13] = biological target: Cytochrome P450 2C19 (Homo sapiens) (UniProt P33261); assay: qHTS Assay for Inhibitors and Substrates of Cytochrome P450 2C19 (AID 899; active = well fitted curve in the direction sought with a large enough effect; an effect the other way counts as inactive or inconclusive; also: nearly all actives have a fitted effect of over 60% in size; also: potency is read from the fitted curve at half-maximal effect); conditions: recombinant CYP2C19, luciferin-H EGE luminescence; series mostly up to 11.4 µM
Cytochrome P450 2C19 (Homo sapiens), sequence (P33261 whole entry, looked up): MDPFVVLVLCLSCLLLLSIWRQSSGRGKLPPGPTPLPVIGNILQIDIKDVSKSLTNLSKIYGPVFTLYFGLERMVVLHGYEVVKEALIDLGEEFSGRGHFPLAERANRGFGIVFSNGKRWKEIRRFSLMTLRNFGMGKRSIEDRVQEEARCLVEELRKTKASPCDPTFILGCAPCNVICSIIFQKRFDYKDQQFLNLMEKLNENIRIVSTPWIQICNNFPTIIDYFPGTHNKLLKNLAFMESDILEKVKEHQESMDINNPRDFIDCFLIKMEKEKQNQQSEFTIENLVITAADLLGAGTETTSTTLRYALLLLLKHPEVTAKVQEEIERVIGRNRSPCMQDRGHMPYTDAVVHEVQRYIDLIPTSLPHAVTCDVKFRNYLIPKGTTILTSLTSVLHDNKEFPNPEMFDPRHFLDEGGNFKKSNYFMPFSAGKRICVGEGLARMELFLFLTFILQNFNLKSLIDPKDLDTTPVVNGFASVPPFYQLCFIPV
Summary of the method: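 Luminescence readout of luciferin formed from 10uM Luciferin-H EGE (KM level) by 5 nM CYP2C19 in 50mM KPO4. 60 min NADPH-driven reaction at 37C after 10 min compound preincubation; data scaled to 57uM ketoconazole inhibition.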

[14] = Confirmation and Secondary Assay for Modulators of Hemoglobin Beta Chain Splicing at IVS2 654 locus (AID 910; active = well fitted curve in the direction sought with a large enough effect; an effect the other way counts as inactive or inconclusive;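 also: HeLa cells stably carrying EGFP split by mutant beta-globin IVS2-654 intron; per-well total GFP intensity by laser scanning cytometry after 2-day treatment; % of control where 0% means no effect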); conditions: HeLa EGFP-654 splicing reporter, GFP fluorescence, 48 h; series mostly up to 38.3 µM
Summary of the method: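 Readout: per-well total peak green fluorescence (488 nm ex, 500–520 nm em) from objects 5–250 µm, reflecting correct splicing of an EGFP-654 reporter. Compounds were applied for 2 days at 37 °C to overnight-plated HeLa EGFP-654 cells; controls were DMSO and 500 nM IVS2-654 PNA.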

[15] = Confirmation and Secondary Assay for Modulators of Hemoglobin Beta Chain Splicing at IVS2 705 locus (AID 930; active = well fitted curve in the direction sought with a large enough effect; an effect the other way counts as inactive or inconclusive;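 also: HeLa cells stably expressing the EGFP-705 splicing reporter; GFP fluorescence per well restored by corrected splicing of the IVS2-705 intron in EGFP; % of control where 0% means no effect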); conditions: HeLa EGFP-705 splicing reporter, GFP fluorescence, 48 h; series mostly up to 38.3 µM
Summary of the method: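 Secondary splice-site specificity test uses HeLa expressing CMV-driven EGFP interrupted by IVS2-705; cells were treated 2 days at 37C with 500 nM antisense PNA as positive control.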

[16] = qHTS Assay for Identification of Small Molecule Agonists for Hypoxia Response Element Signaling Pathway (AID 914; active = well fitted activation curve with a large enough effect in the signal ratio, with a control signal flat, not every such curve was filed as active; the % refers to the signal ratio; also: % of control where 0% means no effect); conditions: ME-180 (cervical carcinoma) HRE-bla reporter, beta-lactamase ratio, CoCl2, 17 h; activation: active compounds read high
Summary of the method: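 qHTS titration; ME-180 HRE-bla cells; EC50 CoCl2 co-treatment, 17 h at 37 degrees Celsius; CCF4 dye, ex 405nm, em 460nm and 530nm; %Activity from ratio; AC50.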

[17] = biological target: Cytochrome P450 2D6 (Homo sapiens) (UniProt P10635); assay: qHTS Assay for Inhibitors and Substrates of Cytochrome P450 2D6 (AID 891; active = well fitted curve in the direction sought with a large enough effect; an effect the other way counts as inactive or inconclusive; also: potency is read from the fitted curve at half-maximal effect; nearly all actives have a fitted effect of over 60% in size); conditions: recombinant CYP2D6, luciferin-ME EGE luminescence; series mostly up to 11.4 µM
Cytochrome P450 2D6 (Homo sapiens), sequence (P10635 whole entry, looked up): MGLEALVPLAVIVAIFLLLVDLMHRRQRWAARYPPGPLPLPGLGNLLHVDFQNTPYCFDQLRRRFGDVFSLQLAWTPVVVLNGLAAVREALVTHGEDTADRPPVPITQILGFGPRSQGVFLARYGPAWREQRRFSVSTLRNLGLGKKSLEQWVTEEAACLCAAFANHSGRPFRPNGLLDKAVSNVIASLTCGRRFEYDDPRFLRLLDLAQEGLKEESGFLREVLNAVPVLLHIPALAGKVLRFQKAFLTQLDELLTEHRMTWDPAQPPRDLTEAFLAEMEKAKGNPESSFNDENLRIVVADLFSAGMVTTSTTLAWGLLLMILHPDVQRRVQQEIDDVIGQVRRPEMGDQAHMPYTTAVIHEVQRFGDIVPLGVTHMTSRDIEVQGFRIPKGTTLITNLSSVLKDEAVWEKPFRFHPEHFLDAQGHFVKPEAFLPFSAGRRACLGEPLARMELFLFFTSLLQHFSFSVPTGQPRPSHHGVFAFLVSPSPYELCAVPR
Summary of the method: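 Luminescent read-out of luciferin formed by 5 nM human CYP2D6 demethylating 30 uM Luciferin-ME EGE (Km level) over 60 min at room temperature after NADPH regeneration addition. Data normalized to full inhibition by 1.43 uM quinidine.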

COc1ccc2c(c1)Cc1cc(N=[N+]([O-])c3ccc4c(c3)Cc3cc(OC)ccc3-4)ccc1-2
active: Potency [3] 1.58 µM | Potency [10] 5.01 µM
inactive: Potency [1] > 11.4 µM | activity change, negative = inhibition [2] -9.92% | activity change, negative = inhibition [4] -17.3% | activity, negative = inhibition [5] -1.13% | Potency [6] > 46 µM | Potency [7] > 9.22 µM | Potency [8] | Potency [9] | Potency [11]

CC(C)[C@@H]1OC(=O)C=CC=CC=CC=CC=CC[C@@H](O)[C@H](C)[C@@H](O)C[C@H](O)C[C@H](O)C[C@H](O)C[C@H](O)C[C@H](O)C[C@H](O)C=C[C@@H]1C
inactive: Potency [1] > 11.4 µM | activity change, negative = inhibition [2] 1.06% | activity change, negative = inhibition [3] -2.1% [at 2.29 µM] | activity change, negative = inhibition [4] 9.95% | activity, negative = inhibition [5] 8% | Potency [6] > 46 µM | Potency [7] > 9.22 µM | Potency [8] | Potency [9] | Potency [12] | Potency [13]

CCOC(=O)C1=C(C)NC(=O)N[C@@H]1c1coc2cc(C)cc(C)c2c1=O
active: Potency [3] 2.51 µM
inactive: Potency [1] > 11.4 µM | activity change, negative = inhibition [2] -13.4% | activity change, negative = inhibition [4] 17.5% | activity, negative = inhibition [5] -5.6% | Potency [6] > 46 µM | Potency [7] > 9.22 µM | Potency [8] | Potency [9] | Potency [11]

CNc1ncncc1-c1ccc(C(=O)N(C)C)cc1
inactive: Potency [1] > 11.4 µM | activity change, negative = inhibition [2] -7.23% | activity change, negative = inhibition [4] 7.99% | activity, negative = inhibition [5] 8.34% | Potency [6] > 46 µM | Potency [7] > 46 µM | Potency [8] | Potency [9] | outcome [14] | outcome [15]
active: Potency [3] 15.8 µM | Potency [10] 5.01 µM

Cc1ccc2c(c1)N[C@H](c1ccc(C(=O)O)cc1)c1cccn1-2
active: Potency [3] 0.794 µM | Potency [10] 0.0501 µM
inactive: Potency [1] > 11.4 µM | activity change, negative = inhibition [2] -23.5% | activity change, negative = inhibition [4] -7.71% | activity, negative = inhibition [5] -5.32% | Potency [6] > 46 µM | Potency [7] > 9.22 µM | Potency [8] | Potency [9] | Potency [11] | activation [16] -21.9%

Cc1ccc(N=Nc2ccc(N)cc2C)c(S(N)(=O)=O)c1
active: Potency [3] 0.501 µM
inactive: Potency [1] > 11.4 µM | activity change, negative = inhibition [2] 2.62% | activity change, negative = inhibition [4] 15.6% | activity, negative = inhibition [5] -6.29% | Potency [6] > 46 µM | Potency [7] > 9.22 µM | Potency [8] | Potency [9] | Potency [11]

Cc1cc2c(cc1C)NC1=C(N2)O[C@H](c2c[nH]c3ccc(COc4ccccc4)cc23)C1=O
active: Potency [3] 2.51 µM | Potency [10] 3.98 µM | Potency [13] 0.501 µM
inactive: Potency [1] > 11.4 µM | activity change, negative = inhibition [2] -28.4% | activity change, negative = inhibition [4] 2.39% | activity, negative = inhibition [5] -5.89% | Potency [6] > 46 µM | Potency [7] > 9.22 µM | Potency [8] | Potency [9] | Potency [11]

OCCNc1ncnc2nc[nH]c12
inactive: Potency [1] > 11.4 µM | activity change, negative = inhibition [2] 7.92% | Potency [3] | activity change, negative = inhibition [4] 9% | activity, negative = inhibition [5] 2.92% | Potency [6] > 46 µM | Potency [7] > 9.22 µM | Potency [8] | Potency [9] | Potency [11]

O=C(O)c1nc2nc(Cl)c(Cl)nc2[nH]1
inactive: Potency [1] > 11.4 µM | activity change, negative = inhibition [2] 0.697% | Potency [3] | activity change, negative = inhibition [4] -0.0714% | activity, negative = inhibition [5] 2.39% | Potency [6] > 46 µM | Potency [7] > 9.22 µM | Potency [8] | Potency [9] | Potency [11]

CC1=C/C(=C(/c2ccc(O)c(C)c2)c2ccccc2C(=O)O)C=CC1=O
inactive: Potency [1] > 11.4 µM | activity change, negative = inhibition [2] 12.7% | activity change, negative = inhibition [4] -5.21% | activity, negative = inhibition [5] 4.74% | Potency [6] > 46 µM | Potency [7] > 9.22 µM | Potency [8] | Potency [9] | Potency [11]
active: Potency [3] 3.16 µM | Potency [10] 1.58 µM | Potency [17] 1.58 µM | Potency [13] 0.0032 µM

S=C(Nc1ccc2c(c1)Cc1ccccc1-2)Nc1ccc2c(c1)Cc1ccccc1-2
active: Potency [3] 0.2 µM
inactive: Potency [1] > 11.4 µM | activity change, negative = inhibition [2] -4.53% | activity change, negative = inhibition [4] 9.24% | activity, negative = inhibition [5] 3.09% | Potency [6] > 46 µM | Potency [7] > 9.22 µM | Potency [8] | Potency [9] | Potency [11]

CC(C)(C)CC(C)(C)c1cc(O)c(O)c(CN2CCCCC2)c1
inactive: Potency [1] > 11.4 µM | activity change, negative = inhibition [2] 0.737% | Potency [3] | activity change, negative = inhibition [4] -28.7% | activity, negative = inhibition [5] 3.86% | Potency [6] > 46 µM | Potency [7] > 9.22 µM | Potency [8] | Potency [9] | Potency [11]

Nc1nc(SCc2ccccc2[N+](=O)[O-])c2[nH]cnc2n1
active: Potency [3] 5.01 µM | Potency [10] 3.16 µM
inactive: Potency [1] > 11.4 µM | activity change, negative = inhibition [2] -3.57% | activity change, negative = inhibition [4] 14.4% | activity, negative = inhibition [5] -8.39% | Potency [6] > 46 µM | Potency [7] > 9.22 µM | Potency [8] | Potency [9] | Potency [11]
